PubChem BioAssay (EPA / NIEHS)
Active and inactive are the calls of the source. The calls were made as follows: active = hit-call score of the fitted dose curve at least 0.9, where 1 is the maximum; inactive = score below 0.9.

Target: Cellular tumor antigen p53 (Homo sapiens) (UniProt P04637)
Assay: ATG_p53_CIS: Attagene CIS-FACTORIAL HepG2 Assay for human p53 Transcription Factor (AID 2282994)
Conditions: HepG2 p53 cis-element reporter, Attagene mRNA; actives raise or lower the signal
Procedure: ATG_CIS is a cell-based, multiplexed-readout assay that uses HepG2, a human liver cell line, with measurements taken at 24 hours after chemical dosing in a 24-well plate.ATG_p53_CIS is one of 52 assay component(s) measured or calculated from the ATG_CIS assay. It is designed to make measurements of mRNA induction, a form of inducible reporter, as detected with fluorescence intensity signals by Reverse transcription polymerase chain reaction (RT-PCR) and Capillary electrophoresis technology.Data from the assay component ATG_p53_CIS was analyzed into 1 assay endpoint. This assay endpoint, ATG_p53_CIS, was analyzed with bidirectional fitting relative to DMSO as the negative control and baseline of activity. Using a type of inducible reporter, measures of mRNA for gain or loss-of-signal activity can be used to understand the reporter gene at the transcription factor-level as they relate to the gene TP53. Furthermore, this assay endpoint can be referred to as a primary readout, because this assay has produced multiple assay endpoints where this one serves a reporter gene function. To generalize the intended target to other relatable targets, this assay endpoint is annotated to the dna binding intended target family, where the subfamily is tumor suppressor.
Human liver HepG2 cells are transiently transfected with multiple reporter transcription units (MRTUs) in 6-well plates using FuGene 6 reagent (Roche; 3 ml FuGene/1 mg DNA). The MRTU constructs are regulated by a cis-regulating element (promoter). […] A major difference between the CIS and TRANS system is that in CIS activities of endogenous TFs are measured, whereas the TRANS assay evaluates changes in activities of exogenous, chimeric NR-Gal4 proteins. […] At the end of 24 hour incubation, total RNA was isolated using TriZol reagent (Invitrogen). The isolated RNA is then reverse-transcribed using oligo(dT) primer and Mo-MLV reverse transcriptase (Invitrogen) with DNAse I (Ambion) treatment for 30 min. The one-tenth of the produced cDNA was amplified by PCR using Taq DNA polymerase (Invitrogen) and two reporter sequence-specific primers. The PCR products were fluorescently labeled by primer extension with 6-arboxyfluorescein (6-FAM) 5'-labeled reporter sequence-specific primer (2 min at 95 C, 20 s at 68 C and 10 min at 72 C) and these products were digested with 5U of HpaI (New England Biolabs) for 2h at 37 C. The fragments were purified using Qiaquick PCR columns (Qiagen), analyzed on an ABI 3130xL genetic analyzer (Applied Biosystems) with peak positions identified by using a set of X-rhodamine (ROX)-labeled MapMarker1000 molecular weight standards (BioVentures). The raw capillary electrophoresis data was processed using Attagraph software (Attagene).

Sequence of Cellular tumor antigen p53 (Homo sapiens) (P04637 whole entry, looked up): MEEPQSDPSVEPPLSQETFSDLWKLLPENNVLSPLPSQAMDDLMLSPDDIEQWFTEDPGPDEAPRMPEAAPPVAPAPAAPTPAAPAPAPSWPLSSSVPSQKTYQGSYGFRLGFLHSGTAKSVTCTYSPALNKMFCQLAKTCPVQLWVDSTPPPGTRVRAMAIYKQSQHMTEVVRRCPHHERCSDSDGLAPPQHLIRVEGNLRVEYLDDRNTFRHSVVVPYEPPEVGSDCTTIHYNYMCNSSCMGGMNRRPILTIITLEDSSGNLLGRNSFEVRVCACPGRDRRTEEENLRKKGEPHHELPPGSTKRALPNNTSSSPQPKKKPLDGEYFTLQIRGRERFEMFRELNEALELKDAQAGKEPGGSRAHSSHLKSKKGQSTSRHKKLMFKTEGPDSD

Row | SMILES | outcome | AC50
1 | CCCCOCCOC(=O)COc1nc(Cl)c(Cl)cc1Cl | inactive | –
2 | Cc1ccc(C(C)(C)C)cc1 | inactive | –
3 | Cc1ccc(N/N=c2\c(=O)cc/c(=N/Nc3ccc(S(=O)(=O)O)cc3)c2=O)c(C)c1 | inactive | –
4 | CCCCCCCCCCOC(C)=O | inactive | –
5 | C[C@]12C=CC(=O)C=C1CC[C@@H]1[C@@H]2[C@@H](O)C[C@@]2(C)[C@H]1CC[C@]2(O)C(=O)CO | inactive | –
6 | Cc1cc(C)c(C)c(C)c1 | inactive | –
7 | CC=CC(F)(F)C(F)(F)C(F)(F)F | inactive | –
8 | O=C(Nc1ccccc1)c1ccccc1O | inactive | –
9 | CC(=O)NS(=O)(=O)c1ccc(N)cc1 | inactive | –
10 | CCCCC(CC)CCC(CC(C)C)OS(=O)(=O)O (stereo not given) | inactive | –
11 | O=CN1CCCCC1 | inactive | –
12 | Clc1nc2ccccc2s1 | inactive | –
13 | CCCCCCCCCCCSCC(=O)O | inactive | –
14 | O=c1[nH]c(=O)c2[nH]c(=O)[nH]c2[nH]1 | inactive | –
15 | CC=CCO | inactive | –
16 | C(=CC=Nc1ccccc1)C=CNc1ccccc1 | inactive | –
17 | CCCCCCCC/C=C\CCCCCCCC(=O)O | inactive | –
18 | O=c1[nH]nc(-c2ccc([N+](=O)[O-])o2)o1 | inactive | –
19 | C#CC1(O)CC[C@H]2[C@@H]3CCC4=CCCC[C@@H]4[C@H]3CC[C@@]21C (stereo not given in full) | – | 33.4 µM (active)
20 | CCCCCCC1(C)CCC(=O)O1 (stereo not given) | inactive | –

Row | SMILES | outcome | AC50
21 | COc1ccc(-c2coc3cc(O)ccc3c2=O)cc1 | inactive | –
22 | NC(=O)c1ccccc1O | inactive | –
23 | C=CC=CC=CCCCCC | inactive | –
24 | CCCCC/C=C\CCC=O | inactive | –
25 | O=C(O)c1cc2ccccc2nc1C(=O)O | inactive | –
26 | CC1=NN(c2cc(S(=O)(=O)O)ccc2Cl)C(=O)C1N=Nc1ccccc1 (stereo not given) | inactive | –
27 | C=C[Si](OC(C)=O)(OC(C)=O)OC(C)=O | inactive | –
28 | COC(=O)c1sccc1S(N)(=O)=O | inactive | –
29 | Nc1ccc(Cl)cc1Cl | inactive | –
30 | CC(C)c1ccc(C#N)cc1 | inactive | –
31 | CCOC(=O)c1ccccc1C(=C1C=C(Br)C(=O)C(Br)=C1)c1cc(Br)c(O)c(Br)c1 | – | 48.3 µM (active)
32 | O=C1CCCC(=O)O1 | inactive | –
33 | Cc1cnc(NC(=O)C2=C(O)c3ccccc3S(=O)(=O)N2C)s1 | inactive | –
34 | Nc1ncn([C@@H]2O[C@H](CO)[C@@H](O)[C@H]2O)c(=O)n1 | – | 2.1 µM (active)
35 | CCC(Cc1ccccc1)(C(=O)c1ccc(N2CCOCC2)cc1)N(C)C (stereo not given) | inactive | –
36 | CC1=CC[C@H](C(C)C)C=C1 | inactive | –
37 | O=C(O)c1ccccc1Nc1cccc(C(F)(F)F)c1 | inactive | –
38 | CC(=O)Oc1ccc(C)cc1 | inactive | –
39 | CC1OC1C1CCC2(C)OC2C1 (stereo not given) | inactive | –
40 | CC(C)CCCC(C)CC=O (stereo not given) | inactive | –
